Assay results published in ChEMBL document CHEMBL3988442, “University of Dundee, Small-Polar-MMV Screening Library” (2021).
For some of these results: Measured potencies and affinities stand elsewhere.

Experiments:
Set-up in all cases: scale not given: direction of the effect not stated beside the values
[1] = target: Protein translocase subunit SecA (Escherichia coli (strain K12)) (UniProt P10408); test: Assay to Identify E. coli SecA ATPase Inhibitors; assay type: functional; conditions: 30 µM
Chain of Protein translocase subunit SecA (Escherichia coli (strain K12)) (P10408 whole entry): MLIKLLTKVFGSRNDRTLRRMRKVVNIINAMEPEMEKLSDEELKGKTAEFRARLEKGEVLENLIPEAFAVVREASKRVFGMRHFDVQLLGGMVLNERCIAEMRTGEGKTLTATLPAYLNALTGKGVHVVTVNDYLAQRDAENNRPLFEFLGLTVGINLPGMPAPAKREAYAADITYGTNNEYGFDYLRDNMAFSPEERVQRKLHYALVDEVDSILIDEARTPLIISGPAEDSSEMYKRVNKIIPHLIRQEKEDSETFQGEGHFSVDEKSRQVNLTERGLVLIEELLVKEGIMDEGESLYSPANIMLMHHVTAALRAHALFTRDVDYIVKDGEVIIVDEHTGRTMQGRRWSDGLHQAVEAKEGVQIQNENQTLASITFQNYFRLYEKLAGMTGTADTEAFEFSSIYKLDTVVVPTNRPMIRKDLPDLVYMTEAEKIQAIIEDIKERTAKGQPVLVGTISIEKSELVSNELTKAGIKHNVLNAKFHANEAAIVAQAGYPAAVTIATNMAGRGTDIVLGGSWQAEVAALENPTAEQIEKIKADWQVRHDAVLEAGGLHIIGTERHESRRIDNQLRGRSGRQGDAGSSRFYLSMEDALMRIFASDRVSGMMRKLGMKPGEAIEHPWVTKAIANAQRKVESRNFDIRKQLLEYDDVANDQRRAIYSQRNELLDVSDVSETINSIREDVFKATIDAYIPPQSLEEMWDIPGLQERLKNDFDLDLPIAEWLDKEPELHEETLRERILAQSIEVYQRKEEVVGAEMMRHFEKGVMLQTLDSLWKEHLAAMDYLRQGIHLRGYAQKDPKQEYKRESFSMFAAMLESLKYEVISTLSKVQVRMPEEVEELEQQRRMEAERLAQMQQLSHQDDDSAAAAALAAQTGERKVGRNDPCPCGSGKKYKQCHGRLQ

[2] = target: T1, Ubiquitin-activating enzyme e1, putative (Leishmania donovani (strain BPK282A1)) (UniProt E9BSI1); test: Leishmania donovani Ubiquitin Activating Enzyme (LdE1); assay type: functional; conditions: 30 µM
T1 sequence (whole entry): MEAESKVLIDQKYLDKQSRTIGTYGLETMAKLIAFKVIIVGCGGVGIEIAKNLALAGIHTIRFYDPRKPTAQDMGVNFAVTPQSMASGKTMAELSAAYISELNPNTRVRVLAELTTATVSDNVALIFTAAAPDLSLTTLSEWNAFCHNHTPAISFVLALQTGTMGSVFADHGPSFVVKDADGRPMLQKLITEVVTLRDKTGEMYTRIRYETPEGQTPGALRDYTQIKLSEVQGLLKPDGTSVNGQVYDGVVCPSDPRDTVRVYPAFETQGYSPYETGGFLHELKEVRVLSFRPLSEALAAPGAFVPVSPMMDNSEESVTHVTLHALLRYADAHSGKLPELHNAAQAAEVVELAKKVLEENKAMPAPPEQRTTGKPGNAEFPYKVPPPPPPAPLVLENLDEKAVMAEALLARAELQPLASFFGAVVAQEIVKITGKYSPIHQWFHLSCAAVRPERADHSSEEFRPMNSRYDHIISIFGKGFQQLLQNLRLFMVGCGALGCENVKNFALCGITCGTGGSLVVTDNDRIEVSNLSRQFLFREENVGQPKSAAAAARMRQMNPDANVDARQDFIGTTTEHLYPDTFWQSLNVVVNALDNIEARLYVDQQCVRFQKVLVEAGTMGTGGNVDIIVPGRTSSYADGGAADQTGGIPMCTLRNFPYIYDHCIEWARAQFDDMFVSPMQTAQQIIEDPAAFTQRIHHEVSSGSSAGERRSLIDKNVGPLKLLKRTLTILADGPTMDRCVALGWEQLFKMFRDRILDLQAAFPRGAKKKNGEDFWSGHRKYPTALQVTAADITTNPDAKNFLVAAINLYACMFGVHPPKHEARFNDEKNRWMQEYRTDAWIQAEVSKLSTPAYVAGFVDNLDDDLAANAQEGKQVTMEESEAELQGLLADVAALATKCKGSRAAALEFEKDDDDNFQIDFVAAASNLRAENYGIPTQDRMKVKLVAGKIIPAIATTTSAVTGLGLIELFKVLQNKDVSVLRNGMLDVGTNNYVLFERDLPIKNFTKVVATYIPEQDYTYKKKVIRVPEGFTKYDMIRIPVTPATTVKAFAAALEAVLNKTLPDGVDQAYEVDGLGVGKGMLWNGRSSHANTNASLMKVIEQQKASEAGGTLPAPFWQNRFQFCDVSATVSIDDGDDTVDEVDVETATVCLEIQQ

[3] = target: AMP-activated protein kinase, AMPK (Homo sapiens) (UniProt P54646+O43741+P54619+Q9UGJ0+Q9Y478+Q13131+Q9UGI9); test: AMP-dependent Kinase enzyme assay. An in vitro enzyme assay that detects ADP turnover that is directly proportional to AMPK activity. This uses naive AMPK that is activated during the assay with MK-8722; assay type: functional; conditions: 30 µM
[4] = target: Sialic acid-binding Ig-like lectin 9 (Homo sapiens) (UniProt Q9Y336); test: Hs-Siglec9 ALPHAscreen SOP 20170721; conditions: 10 µM
Chain of Sialic acid-binding Ig-like lectin 9 (Homo sapiens) (Q9Y336 whole entry): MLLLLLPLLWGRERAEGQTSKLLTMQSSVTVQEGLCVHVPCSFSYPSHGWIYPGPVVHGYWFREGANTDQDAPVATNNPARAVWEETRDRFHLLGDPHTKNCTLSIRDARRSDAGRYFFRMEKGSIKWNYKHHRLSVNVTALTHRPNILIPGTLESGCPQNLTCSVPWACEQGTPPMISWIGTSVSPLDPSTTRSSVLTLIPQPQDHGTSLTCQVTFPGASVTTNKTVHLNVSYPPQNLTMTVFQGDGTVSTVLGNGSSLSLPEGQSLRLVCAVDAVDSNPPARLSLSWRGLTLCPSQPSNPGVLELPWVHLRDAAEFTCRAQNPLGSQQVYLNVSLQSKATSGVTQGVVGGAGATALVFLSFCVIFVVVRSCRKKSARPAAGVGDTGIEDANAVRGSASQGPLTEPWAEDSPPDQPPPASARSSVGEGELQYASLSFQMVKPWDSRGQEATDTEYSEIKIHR

Trypanosoma cruzi = test: Trypanosoma cruzi phosphomannomutase and mannose-1-phosphate guanylyltransferase assay; assay type: functional; conditions: 10 µM
[5] = target: T2, Arginase-2, mitochondrial (Homo sapiens) (UniProt P78540); test: in vitro enzyme assay to detect the production of urea directly proportional to the activity of Arginase II; assay type: functional; conditions: 33.3 µM; further: in the data most compounds retested in dose-response had high values
T2 sequence (whole entry): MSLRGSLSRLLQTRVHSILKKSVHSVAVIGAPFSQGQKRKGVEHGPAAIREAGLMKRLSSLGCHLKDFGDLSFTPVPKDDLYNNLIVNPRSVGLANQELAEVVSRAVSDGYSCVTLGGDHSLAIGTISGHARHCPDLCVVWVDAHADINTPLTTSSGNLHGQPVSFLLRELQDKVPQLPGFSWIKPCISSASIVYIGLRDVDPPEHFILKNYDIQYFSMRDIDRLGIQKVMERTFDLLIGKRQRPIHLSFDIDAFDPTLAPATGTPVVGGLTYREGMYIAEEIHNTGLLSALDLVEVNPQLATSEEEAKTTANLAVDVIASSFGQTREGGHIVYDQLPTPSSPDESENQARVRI

[6] = target: T3, Proteasome subunit beta (Trypanosoma cruzi) (UniProt O96673); test: Trypanosoma cruzi proteasome chymotrypsin-like activity (TcProtChymo) assay.; further: in the data most compounds retested in dose-response had high values; assay type: functional; conditions: 9.37 µM
T3 sequence (whole entry): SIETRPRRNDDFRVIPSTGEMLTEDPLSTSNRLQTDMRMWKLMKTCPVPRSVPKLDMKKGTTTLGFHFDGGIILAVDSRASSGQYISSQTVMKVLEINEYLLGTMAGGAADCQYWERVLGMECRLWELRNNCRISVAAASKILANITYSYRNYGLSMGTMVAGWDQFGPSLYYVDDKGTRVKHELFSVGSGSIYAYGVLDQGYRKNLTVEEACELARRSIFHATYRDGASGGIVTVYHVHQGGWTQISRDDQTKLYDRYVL

Homo sapiens = species: Homo sapiens; test: To identify inhibition of the IFN signalling (Jak-Stat) pathway via expression of an eGFP reporter gene under the control of an IFN-stimulated response element (ISRE) containing MxA promoter.; assay type: functional; conditions: 30 µM
[7] = target: T4, Tyrosyl-tRNA synthetase, putative (Trypanosoma cruzi (strain CL Brener)) (UniProt Q4DSP6); test: Trypanosoma cruzi tyrosyl tRNA synthetase (TcYRS) _High Tyrosine SOP; assay type: functional; conditions: 30 µM; further: in the data most compounds retested in dose-response had high values
T4 sequence (whole entry): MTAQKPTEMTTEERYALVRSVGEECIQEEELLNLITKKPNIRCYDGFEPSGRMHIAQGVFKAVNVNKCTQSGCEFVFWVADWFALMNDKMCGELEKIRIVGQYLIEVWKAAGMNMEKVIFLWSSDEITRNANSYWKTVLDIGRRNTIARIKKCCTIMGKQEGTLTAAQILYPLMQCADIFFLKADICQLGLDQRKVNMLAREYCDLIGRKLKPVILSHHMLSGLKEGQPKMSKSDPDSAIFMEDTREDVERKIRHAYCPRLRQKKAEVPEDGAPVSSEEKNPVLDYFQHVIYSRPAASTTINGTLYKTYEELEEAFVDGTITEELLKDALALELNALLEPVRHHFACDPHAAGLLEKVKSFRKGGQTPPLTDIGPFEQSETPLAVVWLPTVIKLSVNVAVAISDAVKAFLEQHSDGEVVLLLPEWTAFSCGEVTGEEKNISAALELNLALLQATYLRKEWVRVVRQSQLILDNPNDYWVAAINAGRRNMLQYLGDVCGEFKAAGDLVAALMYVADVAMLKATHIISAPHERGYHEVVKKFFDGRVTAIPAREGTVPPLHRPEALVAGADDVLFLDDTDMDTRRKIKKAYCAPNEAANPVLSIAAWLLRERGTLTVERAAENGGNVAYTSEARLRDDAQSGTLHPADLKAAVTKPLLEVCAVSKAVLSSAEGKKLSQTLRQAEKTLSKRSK

[8] = target: T4, Tyrosyl-tRNA synthetase, putative (Trypanosoma cruzi (strain CL Brener)); test: Trypanosoma cruzi tyrosyl tRNA synthetase (TcYRS) SOP; assay type: functional; conditions: 30 µM
[9] = target: Chromo domain-containing protein 1 (Saccharomyces cerevisiae (strain ATCC 204508 / S288c) (Baker's yeast)) (UniProt P32657); test: ScCHD-1 Enzyme Inhibition Assay; assay type: functional; conditions: 30 µM; further: in the data most compounds retested in dose-response had high values
Chain of Chromo domain-containing protein 1 (Saccharomyces cerevisiae (strain ATCC 204508 / S288c) (Baker's yeast)) (P32657 whole entry, the tested form may be a part): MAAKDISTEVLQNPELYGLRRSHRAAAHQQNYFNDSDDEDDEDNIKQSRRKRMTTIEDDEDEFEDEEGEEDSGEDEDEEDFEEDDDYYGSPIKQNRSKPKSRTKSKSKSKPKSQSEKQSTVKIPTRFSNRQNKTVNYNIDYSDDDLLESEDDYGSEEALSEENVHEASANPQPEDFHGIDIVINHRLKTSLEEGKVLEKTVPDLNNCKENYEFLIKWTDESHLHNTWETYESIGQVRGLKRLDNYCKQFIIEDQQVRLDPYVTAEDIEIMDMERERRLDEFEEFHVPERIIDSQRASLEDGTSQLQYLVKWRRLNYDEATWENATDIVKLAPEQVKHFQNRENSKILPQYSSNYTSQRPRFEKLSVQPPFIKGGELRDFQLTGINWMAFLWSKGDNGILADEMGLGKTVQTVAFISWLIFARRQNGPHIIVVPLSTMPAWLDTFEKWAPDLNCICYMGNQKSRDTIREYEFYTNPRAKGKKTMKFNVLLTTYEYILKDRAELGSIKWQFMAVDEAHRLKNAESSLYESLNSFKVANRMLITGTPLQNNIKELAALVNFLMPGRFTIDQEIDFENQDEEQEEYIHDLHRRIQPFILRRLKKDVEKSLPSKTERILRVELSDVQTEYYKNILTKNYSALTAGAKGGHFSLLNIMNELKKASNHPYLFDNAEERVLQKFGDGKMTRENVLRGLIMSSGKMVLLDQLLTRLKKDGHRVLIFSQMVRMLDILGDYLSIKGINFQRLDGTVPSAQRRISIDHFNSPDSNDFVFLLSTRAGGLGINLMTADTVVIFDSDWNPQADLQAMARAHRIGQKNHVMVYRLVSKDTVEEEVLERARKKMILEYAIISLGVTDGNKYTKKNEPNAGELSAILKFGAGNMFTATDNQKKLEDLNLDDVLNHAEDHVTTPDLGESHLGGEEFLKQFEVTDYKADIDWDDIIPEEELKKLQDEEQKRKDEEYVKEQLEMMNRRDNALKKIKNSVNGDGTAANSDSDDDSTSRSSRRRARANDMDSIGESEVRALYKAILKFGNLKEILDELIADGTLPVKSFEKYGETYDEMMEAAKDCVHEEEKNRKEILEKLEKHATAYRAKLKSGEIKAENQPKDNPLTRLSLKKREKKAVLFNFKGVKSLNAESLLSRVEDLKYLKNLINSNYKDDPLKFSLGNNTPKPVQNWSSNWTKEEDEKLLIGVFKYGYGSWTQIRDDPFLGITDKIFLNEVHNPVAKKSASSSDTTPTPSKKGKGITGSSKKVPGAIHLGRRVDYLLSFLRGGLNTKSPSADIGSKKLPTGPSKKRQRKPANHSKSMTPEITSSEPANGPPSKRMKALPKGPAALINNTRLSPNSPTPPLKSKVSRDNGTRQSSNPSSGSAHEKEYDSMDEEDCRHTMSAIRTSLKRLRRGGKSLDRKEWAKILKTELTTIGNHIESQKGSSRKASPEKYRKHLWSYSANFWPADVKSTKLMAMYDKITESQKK

Row | Compound | Percent Effect [1] [%] | Percent Effect [2] [%] | Percent Effect [3] [%] | Percent Effect [4] [%] | Percent Effect (Trypanosoma cruzi) [%] | Percent Effect [5] [%] | Percent Effect [6] [%] | Percent Effect (Homo sapiens) [%] | Percent Effect [7] [%] | Percent Effect [8] [%] | Percent Effect [9] [%]
1 | COc1ccc(CC(=O)N2CCCC2Cn2cccn2)cc1F (stereo unspecified) | -2.59 | 2.63 | -8.2 | 6.06 | -2.52 | 1.44 | 2.12 | -12.5 | -0.493 | 1.24 | -2.17
2 | COCC1Cn2nnc(-c3cnn(C)c3)c2CN1Cc1ccco1 (stereo unspecified) | -2.03 | 2.7 | -7.24 | 5.87 | 1.37 | 23.8 | 9.72 | -17.4 | 11.9 | 15.8 | -5.92
3 | CCC(=O)N1CCC(c2nnc(Cn3cncn3)n2C2CC2)CC1 | -0.998 | 15.3 | -1.98 | 12.9 | 5.34 | 16.3 | 17.7 | 0.244 | -1.05 | 15.4 | -3.53
4 | O=C(C(CNCc1ccsc1)c1ccccc1)N1CCOCC1 (stereo unspecified) | -5.96 | 5.2 | -2.02 | 3.85 | 1.87 | 5.52 | 6.49 | -32.4 | 1.07 | 1.24 | 1.41
5 | CCc1nc(C2CCCN(C(=O)CCn3ccccc3=O)C2)no1 (stereo unspecified) | -2.1 | 0 | -7.52 | -0.82 | 8.08 | -1.15 | 1.34 | -13.7 | -0.49 | 0 | 2.66
6 | c1cnnc(N2CCCC2CNCc2nc3ccccc3o2)c1 (stereo unspecified) | -0.208 | 2.74 | -3.71 | 10.3 | 0 | -3.19 | 21 | -2.37 | 15.6 | 25.9 | -2.93
7 | N#Cc1ccc(C2CC(=O)Nc3c2cnn3C2CCCC2)cc1 (stereo unspecified) | -3.53 | 13.3 | 0.53 | 17.4 | 4.77 | 19.3 | 3.66 | 6.86 | 1.64 | 8.64 | -14.9
8 | Oc1ccc(N2CCN(Cc3cc4c(cc3Br)OCCO4)CC2)cc1 | -0.859 | -9.72 | 44.8 | 3.01 | -1.07 | -2.21 | 13.2 | 27.4 | 9.47 | 10.3 | -3.02
9 | O=C1CCC2(CCN(Cc3cc(F)ccc3Cl)CC2)CN1C1CCCC1 | 0.0694 | 13.3 | -4.38 | 3.44 | 3.99 | 0 | 18.1 | 18.2 | 7.1 | 13.6 | -2.27
10 | NC(=O)C(CNC(=O)COCC(F)(F)F)Cc1ccc(F)cc1 (stereo unspecified) | -3.66 | 5.26 | 9.48 | -1.54 | 0.292 | -5.92 | 13.1 | -19.6 | 2.13 | 15.6 | -4.87
11 | CN1CCN(C(=O)NC2CC2)Cc2cccnc21 | -0.328 | 10.7 | -1.13 | 3.38 | -1.35 | -23.5 | 12 | -4.24 | 6.25 | 25 | -7.54
